# CIT2 TOR yeast: yeast TOR pathway CIT2-GFP modulation; S. cerevisiae CIT2-GFP strain, flow cytometry, 3 h; 100 means same as DMSO wells; GFP response vs DMSO, % at 10 µM; actives 0.065% (n = 320,000);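 active means GFP response relative to DMSO above a set limit, near the screen mean plus 3 SD, cut at about 150% in these data; inconclusive means Fewer than 70 cells measured for a yeast strain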;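 further: ratio of well median GFP fluorescence to mean of DMSO wells on the plate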
# RPL19A TOR yeast: modulators of TOR pathway RPL19A-GFP in S. cerevisiae. percent response vs DMSO, % at 10 µM. actives 0.3% (n = 330,000). AID 2025. S. cerevisiae RPL19A-GFP strain, flow cytometry, 3 h; stronger effect = lower value;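 active means percent response vs DMSO below 50%; inconclusive means fewer than 70 events counted for the yeast strain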;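 further: median channel GFP fluorescence of the barcoded RPL19A-GFP strain; ratio of sample median GFP to plate DMSO average so 100% = DMSO; lower means less RPL19A-GFP as with rapamycin TOR inhibition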
# MEP2 TOR yeast: alters MEP2-GFP fluorescence in TOR pathway yeast screen; S. cerevisiae MEP2-GFP strain, flow cytometry GFP, 3 h; 100% = DMSO control level; GFP response vs DMSO, % at 10 µM; actives 0.51% (n = 330,000);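 active means GFP response versus DMSO above a set limit, roughly screen mean plus 3 SD, cut at about 180% in these data; inconclusive means fewer than 70 cells counted for a yeast strain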;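 further: median GFP fluorescence of the barcode-gated MEP2-GFP cells per well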
# AGP1 TOR yeast: alters AGP1-GFP fluorescence in TOR pathway yeast screen; S. cerevisiae AGP1-GFP multiplex flow cytometry, 3 h; GFP as percent of DMSO wells; GFP response vs DMSO, % at 10 µM; actives 0.02% (n = 320,000);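 active means GFP response relative to DMSO above a set limit, near screen average plus 3 SD, cut at about 150% in these data; inconclusive means fewer than 70 cells counted for the yeast strain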;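 further: median GFP channel fluorescence of the gated AGP1 strain per well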
# DSG3 Ab inh: human desmoglein-3 autoantibody binding inhibition; P32926; DSG3-coupled beads, scFv-anti-DSG3-GFP binding, flow cytometry; stronger effect = lower value; binding (percent of control), % at 10 µM; actives 0.48% (n = 310,000); AID 588358;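 active means binding more than 3 SD below its plate's average and above zero; inconclusive means below that plate limit but binding exactly zero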;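 further: hits lower antibody fragment binding to DSG3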
# Target sequence (P32926 whole entry, looked up, the tested form may be a part): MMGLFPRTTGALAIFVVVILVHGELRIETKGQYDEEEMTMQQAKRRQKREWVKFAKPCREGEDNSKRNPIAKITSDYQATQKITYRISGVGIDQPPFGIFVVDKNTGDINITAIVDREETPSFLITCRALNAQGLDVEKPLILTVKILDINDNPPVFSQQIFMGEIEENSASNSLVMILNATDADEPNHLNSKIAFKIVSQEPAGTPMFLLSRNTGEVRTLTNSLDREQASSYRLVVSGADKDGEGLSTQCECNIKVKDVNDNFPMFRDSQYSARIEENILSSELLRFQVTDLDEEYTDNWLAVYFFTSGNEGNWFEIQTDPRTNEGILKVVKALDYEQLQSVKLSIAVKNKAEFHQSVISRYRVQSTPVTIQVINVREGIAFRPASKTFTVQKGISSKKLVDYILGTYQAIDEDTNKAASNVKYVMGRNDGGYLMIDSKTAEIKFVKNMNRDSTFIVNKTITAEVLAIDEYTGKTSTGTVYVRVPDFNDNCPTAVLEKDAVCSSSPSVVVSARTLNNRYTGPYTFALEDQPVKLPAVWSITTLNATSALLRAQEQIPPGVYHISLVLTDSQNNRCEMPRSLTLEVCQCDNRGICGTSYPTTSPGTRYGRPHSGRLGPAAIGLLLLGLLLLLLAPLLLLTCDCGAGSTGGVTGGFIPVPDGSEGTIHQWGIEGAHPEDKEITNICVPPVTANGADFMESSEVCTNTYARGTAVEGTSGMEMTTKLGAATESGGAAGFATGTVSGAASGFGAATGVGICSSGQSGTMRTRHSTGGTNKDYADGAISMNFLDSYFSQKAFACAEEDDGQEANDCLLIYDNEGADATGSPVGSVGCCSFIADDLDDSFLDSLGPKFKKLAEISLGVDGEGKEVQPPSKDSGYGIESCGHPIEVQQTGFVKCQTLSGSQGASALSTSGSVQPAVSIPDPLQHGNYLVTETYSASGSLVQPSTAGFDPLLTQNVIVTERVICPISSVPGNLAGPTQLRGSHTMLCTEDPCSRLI
# LAP4 TOR yeast: alters LAP4-GFP fluorescence in TOR pathway yeast screen | S. cerevisiae LAP4-GFP multiplex, flow cytometry GFP, 3 h; median GFP as percent of DMSO wells | GFP response vs DMSO, % at 10 µM | actives 0.34% (n = 320,000);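 active means GFP response vs DMSO above a set limit, about the screen mean plus 3 SD, cut at about 150% in these data; inconclusive means under 70 cell events counted for the yeast strain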
# * hit, by the source's call; ? = inconclusive; . = no result given; [ ] = dose if it differs, or a comment. The list is not random: actives were taken first. Their share in the collection is about 1.2%.
SMILES,CIT2 TOR yeast,RPL19A TOR yeast,MEP2 TOR yeast,AGP1 TOR yeast,DSG3 Ab inh,LAP4 TOR yeast
N#Cc1ccc2sn(-c3ccccc3)c(=O)c2c1,.,.,.,.,41*,.
CCNS(=O)(=O)c1ccc(CCC(=O)NCc2ccncc2)cc1,121,106,100,113,118,91
C=CCN1C(=O)C2C(C(=O)NC)C3(C)C=CC2(O3)C1C(=O)NCc1ccc(OC)cc1 (configuration not stated),?,56,519*[may fluoresce violet],?,96,101
O=C(NC1CCSc2ccccc21)c1cc([N+](=O)[O-])ccc1N1CCOCC1 (configuration not stated),105,99,106,113,102,115
FC(F)(F)c1cccc(Cc2noc(CN3CCCC(CN4CCCC4)C3)n2)c1 (configuration not stated),95,93,94,95,109,91
CCn1cc(C(=O)NCCCN2CCC(C)CC2)c(=O)c2cc(S(=O)(=O)N3CCOCC3)ccc21,98,97,99,100,106,96
O=C(NCC(=O)N1CCOCC1)c1ccccc1,?,59,212*[may fluoresce violet],15,121,94
Cc1c(CCC(=O)NCC(=O)O)c(=O)oc2cc3occ(-c4ccccc4)c3cc12,99,108,106,94,84,98
CN(C)S(=O)(=O)c1ccc(Nc2ccc(-c3ccc4c(c3)OCCO4)nn2)cc1,104,101,105,99,69*,98
OCCn1ccc(-c2ccccc2OCc2ccc(F)cc2)n1,107,102,105,99,106,95
O=C(C1=C(O)C(=O)N(CC2CCCO2)C1c1ccc(Cl)cc1)c1ccco1 (configuration not stated),?,58,276*[may fluoresce violet],28,114,94
Cc1nn(Cc2ccc([N+](=O)[O-])cc2)c(=O)n1-c1cccc(Cl)c1,116,96,217*,108,100,140
COc1ccccc1C1C2=C(CCCC2=O)N(CC(=O)O)C2=C1C(=O)CCC2,?,14*[may fluoresce violet],257*[may fluoresce violet],?,115,58
O=[N+]([O-])c1ccc(OCc2cnc(Cl)s2)c([N+](=O)[O-])c1,84,97,88,91,87*,106
Cc1nc(N)c(Cc2ccccc2F)c(N)n1,96,95,98,97,24*,95
Cn1nc(C(F)(F)F)c(C(=O)Nc2ccc(Cl)cc2)c1Cl,?,23*[may fluoresce violet],353*[may fluoresce violet],18,102,72
N#CC12COC3(CCCCC3C1(C#N)C#N)OC2=N (configuration not stated),?,48*[may fluoresce violet],182*[may fluoresce violet],?,107,81
Cc1cc(C)n2nc(SCC(=O)NC(=O)c3ccccc3)nc2n1,104,107,113,109,117,120
CCOc1ccccc1-c1noc(CCC(=O)Nc2cccnc2)n1,89,68,223*,68,96,88
O=c1[nH]c(/C(Cl)=C/c2cc(Cl)ccc2O)nc2cc(Cl)ccc12,100,101,83,94,115,70
c1ccc(CCNc2cnccn2)cc1,?,65,190*[may fluoresce violet],?,112,70
Cc1ccc(NC(=O)CCn2cnc3ccccc3c2=O)cc1,89,98,98,103,103,95
CC(C)Oc1ccc2ccccc2c1CNC[C@H]1O[C@@H](n2ccc(N)nc2=O)[C@H](O)[C@@H]1O,.,.,.,.,107,.
CC(C)(C)c1csc(NC(=O)c2ccc(Br)o2)n1,98,98,97,91,.,110
CSc1ccc(NC(=O)N2CCN(c3nc4ccccc4s3)CC2)cc1,?,60,212*[may fluoresce violet],?,105,94
SMILES,CIT2 TOR yeast,RPL19A TOR yeast,MEP2 TOR yeast,AGP1 TOR yeast,DSG3 Ab inh,LAP4 TOR yeast
S=c1[nH]nc(-c2ccccc2)n1/N=C/C=C/c1ccco1,96,96,99,88,127,96
C=CCn1c(SCC(=O)NC(=O)NCC(C)C)nnc1C1CCCCC1,.,53,527*[may fluoresce violet],22,.,84
CN(CC(=O)Nc1cccc(F)c1)C(=O)c1cccc(S(=O)(=O)N2CCN(c3ccc(F)cc3)CC2)c1,.,.,.,.,99,.
O=C1OC(COc2ccc(Br)cc2)CN1c1ccccc1 (configuration not stated),100,97,96,106,81*,115
c1ccc2c(c1)Cc1ccccc1O2,93,102,94,93,.,95
O=C(Nc1ccc(Nc2ccccc2)cc1)C1CC1,87,95,122,98,95,116
NC(=O)c1cccc(NC(=O)CCCCC(=O)Nc2cccc(C(N)=O)c2)c1,?,23*[may fluoresce violet],645*[may fluoresce violet],?,93,77
COc1ccc(C(=O)NCc2ccc3c(c2)cc(C)n3C)cc1OC,103,97,101,99,109,90
COc1cccc(/C=C/C(=O)N2CCN(S(=O)(=O)c3ccccc3)CC2)c1,.,.,.,.,107,.
Cc1ccccc1N1CCN(CCN2C(=O)CC(=C3c4ccccc4-c4ccccc43)C2=O)CC1,92,96,101,100,88*,104
Cc1ccc(C(=O)c2nccn2C)cc1C,98,100,100,92,94,121
COc1ccc(OC)c(Nc2nc(-c3cccc([N+](=O)[O-])c3)nc3ccccc23)c1,?,30*[may fluoresce violet],184*[may fluoresce violet],25,99,84
CCc1ccc2nc(NC(=O)Cn3cnc4ccccc4c3=O)sc2c1,94,97,99,101,98,108
O=C(Cc1ccc(F)cc1)N1CCOCC1,99,99,101,96,100,91
COCCNC(=O)c1cc2c(=O)n3cccc(C)c3nc2n(Cc2ccncc2)c1=N,?,?,?,?,103,?
NC(=O)CC(NC(=O)Cc1ccc(Br)cc1)c1ccc(NC2CCCC2)c([N+](=O)[O-])c1 (configuration not stated),86,101,102,86,1.8*,106
O=C(NCc1ccccn1)c1cc(-c2ccc(Cl)cc2)oc1C(F)(F)F,79,77,90,79,112,155*
CCOc1ncccc1C(=O)NCCN1C(=O)S/C(=C/c2cccs2)C1=O,104,109,112,113,79*,100
O=C(c1cc2ccccc2oc1=O)N1CCCN(C(=O)c2cc3ccccc3oc2=O)CC1,.,.,.,.,95,.
